Screening data: PubChem BioAssay, National Center for Advancing Translational Sciences (NCATS)
IL1B secr inh = inflammasome signaling inhibition, IL-1 beta readout. THP-1 LPS/ATP IL-1B secretion, AlphaLISA, 16 h; hits give low values. activity change, % at 57.5 µM. 360,000 compounds, 4.7% hits. AID 743279; in the data active means activity change below about -50%; inconclusive means mostly about -30% to -49%
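THP-1 cells pretreated 1 hr with compounds (up to 57.5 uM final), then stimulated with LPS (250 ng/mL final) plus ATP (1.25 mM final); secreted IL-1B measured by AlphaLISA after 16 hr, decreased signal indicating inhibition.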
DT40 TDP1 no CPT = qHTS for Inhibitors of human tyrosyl-DNA phosphodiesterase 1 (TDP1): qHTS in cells in absence of CPT. DT40 Tdp1-/- hTDP1 cells, no CPT, ATP luminescence, 48 h. Potency, µM (top dose mostly 46.2 µM), usual class: inhibitors. 420,000 compounds, 15% hits. AID 686978, 2013; further: nearly all actives have a fitted effect of over 55% in size
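Chicken DT40 Tdp1-/- cells complemented with human TDP1, screened without camptothecin (DMSO vehicle only), 400 cells/well. Compounds pin-transferred, cells incubated at 37 °C for at least 48 hr. Growth read as ATP-dependent luminescence (CellTiter-Glo, 30 min at RT).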
MCF10A rereplic = induces DNA re-replication in MCF 10a normal breast cells; MCF 10A DNA re-replication, Hoechst nuclear intensity, 48 h; Potency, µM (top dose mostly 46.1 µM), hits mostly activators; 350,000 compounds, 2.9% hits; AID 624296; further: nearly all actives have a fitted effect of over 50% in size
SW480 rerep = induces DNA re-replication in SW480 colon adenocarcinoma cells. SW480 DNA re-replication, Hoechst DNA content imaging, 48 h. Potency, µM (doses to about 46.1 µM), most hits filed as activators. 340,000 compounds, 1.8% hits. AID 624297; further: nearly all actives have a fitted effect of over 55% in size
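Quantitative HTS format with DMSO vehicle controls; 48 hr drug incubation at 37 C, then 40 min Hoechst staining and scanning imager measurement at 405 nm excitation.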
DT40 TDP1 CPT = DT40-hTDP1 cell growth loss with CPT; Potency, µM (doses to about 46.2 µM), most hits filed as inhibitors; 420,000 compounds, 12% hits; chicken DT40 Tdp1-/-;hTDP1 cells + 20 nM CPT, ATP luminescence, 48 h; AID 686979; further: nearly all actives have a fitted effect of over 55% in size
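Chicken DT40 Tdp1-/- cells stably complemented with human TDP1 were seeded at 400 cells/well in medium containing 20 nM camptothecin, exposed to pin-transferred compounds, and grown at 37 °C for at least 48 hr. Viability was read as ATP luminescence.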
BCR signal inh = inhibitors of chronic active B-cell receptor signaling; ABC-DLBCL IkBa-CBG/CBR reporter, luminescence ratio, 4 h; Potency, µM (titrated, usually from 46.1 µM), actives largely listed as inhibitors; 340,000 compounds, 0.05% hits; active means well fitted inhibition curve with a large enough effect in the signal ratio, with a control signal flat, not every such curve was filed as active; inconclusive means small, poorly fitted or top-dose-only effect, or effect the other way, or a change in a side signal; the % refers to the signal ratio
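Cell line TMD8 (human ABC DLBCL), stably expressing tet-inducible CBG68-IkBa fusion and CBR; IMDM/0.5% FBS; cpd up to 46 uM; dox induction, 4 h, 37C/5% CO2; dual luminescence; green/red ratio; MG132 control.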
A number is an active result; 0 = inactive; ? = inconclusive; - = not tested or not shown; ! = not active in a repeat; [ ] = another dose, or the depositor's remark. Hits are enriched below; roughly 19% of the tested compounds scored in any of these assays. Unless noted, the call rests on the fitted dose curve; in most records, active means well fitted curve in the direction sought with a large enough effect; inconclusive means small, poorly fitted or top-dose-only effect, or another doubt; inactive means no such curve, though single readings can be large; an effect the other way counts as inactive or inconclusive.

SMILES	IL1B secr inh	DT40 TDP1 no CPT	MCF10A rereplic	SW480 rerep	DT40 TDP1 CPT	BCR signal inh
CC(C)(CO)[C@@H](O)C(=O)NCCCC(=O)O	-	0	-	-	0	-
Cc1sc2nc(COC(=O)c3ccc(Cl)c(N)c3)[nH]c(=O)c2c1C	0	7.3µM	0	0	16µM	?
CS(=O)(=O)N1CCC(C(=O)Nc2cccc(Cl)c2)CC1	0	0	0	0	0	0
COc1ccccc1OCCCSc1nc(-c2ccc(C(C)(C)C)cc2)nc2cc(=O)[nH]n12	-	?	-	-	0	-
COc1ccc(C)cc1N(CC(=O)NCCN1CCOCC1)S(=O)(=O)c1ccccc1	0	0	0	0	0	0
COCC1CCN(C(=O)C2CCC(=O)N(C3CCCCCC3)C2)CC1 (centres undefined)	0	0	0	0	0	0
Cc1cccc(-c2nc3c(C#N)c[nH]n3c2NC2CCCCC2)c1	-	21µM	-	-	?	-
CCN(CC)c1nn2c(=O)c(C(=O)NCCc3ccccc3C)cnc2s1	-	?	-	-	16µM	-
CCOC(=O)c1ccc(N2C(=O)c3n[nH]c(-c4ccco4)c3C2c2ccc(O)c(OCC)c2)cc1 (centres undefined)	-	15µM	-	-	16µM	-
Cc1ccc2c(C)c(C(=O)N3CCN(c4cnccn4)CC3)oc2c1C	-62.9	18.4µM	0	0	?	0
CN(C)CCCN(C(=O)c1ccc2c(c1)CCCC2)c1nc2cc3c(cc2s1)OCO3	-86	?	16µM	?	?	?
COC(=O)c1ccccc1-c1cc(C)cc2c1OC(CNC(=O)c1occc1C)C2 (centres undefined)	-	12µM	-	-	16µM	-
CCN(CC)C(=O)C1=C(C)N(Cc2ccc(F)cc2)C(=O)C(CC(=O)NCCCN(C)C)C1 (centres undefined)	0	0	-	-	0	-
CCCCn1nc(NC(=O)COC)c2cc3ccc(C)cc3nc21	0	?	0	0	0	?
COc1ccccc1C(=O)Nc1ccc2c(c1)nc1n2CCN(C2CCCCC2)C1	0	23µM	?	0	15µM	0
Cc1cc(C)c(NC(=O)Cn2nnc3sc4c(c3c2=O)CCC(C(C)(C)C)C4)c(C)c1 (centres undefined)	-	21µM	-	-	15µM	-
Cc1cccc(NC(c2cccc(Cl)c2)c2ccc3cccnc3c2O)n1 (centres undefined)	-	5.2µM	-	-	5.2µM	-
COc1ccc(C(CNC(=O)c2ccc(-c3ccccc3Cl)o2)N2CCOCC2)cc1 (centres undefined)	-76.3	16.4µM	?	0	23.1µM	?
Cc1cccc(OC(C)C(=O)N/N=C\c2ccncc2)c1 (centres undefined)	0	0	0	0	0	0
Cc1coc2c1c(C)cc1oc(=O)c(CC(=O)NCCc3ccc(Cl)cc3)c(C)c12	-	?	-	-	0	-
COc1ccccc1S(=O)(=O)Nc1ccc2nc(C)sc2c1	0	21µM	0	0	2.6µM	0
CCN1C(C(=O)c2ccccc2)=C(OC(=O)COc2ccc(OC)cc2)c2ccccc2S1(=O)=O	-	4.61µM	-	-	5.17µM	-
O=C(NCc1ccc(Cl)cc1)C1CCN(S(=O)(=O)c2ccc(F)cc2)CC1	-64	18µM!	0	?	3.7µM	0
CCc1cccc(C)c1NC(=O)c1ccc2c(c1)CCN2S(=O)(=O)CC	-	11.6µM	-	-	?	-
O=C(NCc1ccccc1)C(c1ccccc1)n1c(-c2ccccn2)nc2ccccc21 (centres undefined)	0	0	-	-	0	-
SMILES	IL1B secr inh	DT40 TDP1 no CPT	MCF10A rereplic	SW480 rerep	DT40 TDP1 CPT	BCR signal inh
O=[N+]([O-])c1cc(/C=N/N2CCCCC2)ccc1Cl	0	?	0	0	0	?
CCC(=O)Nc1cc(-c2nn(C)c(=O)c3ccccc23)ccc1OC	0	0	0	0	0	0
O=C(CSc1ncnc2ccccc12)c1ccc2c(c1)OCCO2	0	18µM	?	0	18µM	?
COc1ccc(S(=O)(=O)N2CCN(C(=O)c3cc(C)nc4ccccc34)CC2)cc1OC	0	0	0	0	0	0
COc1ccccc1N1CCN(C(CNC(=O)C(=O)NCCCN(C)C)c2cccnc2)CC1 (centres undefined)	-	0	-	-	0	-
Cc1cc(C)n(-c2ccc(C(=O)Nc3ccc(N4CCOCC4)cc3)cc2)n1	0	0	0	0	0	0
CCCN1C(C(=O)c2ccccc2)=C(OC(=O)COc2ccc(C)cc2)c2ccccc2S1(=O)=O	-	5.17µM	-	-	4.11µM	-
COc1ncnc2c1ncn2CCCNCc1ccccn1	0	0	-	-	0	-
CSc1ccccc1C(=O)C1CCCN(C(=O)NC(C)C)C1 (centres undefined)	0	0	0	0[1.84 µM]	0	0
COc1ccc(OC)c(C(=O)N2CCc3c(cnc(C)c3CNS(=O)(=O)N(C)C)C2)c1	-	0	-	-	0[9.04 µM]	-
Cc1n[nH]c(C)c1S(=O)(=O)N1CCCC(C(=O)NCc2ccc(F)cc2)C1 (centres undefined)	0	0	0.73µM	0	0	0
CCc1noc(C)c1C(=O)N1CCSC1=Nc1cccc(Cl)c1C	0	23µM	?	0	?	0
COc1cc2nc(N3CCCC(O)C3)c(CNCc3ccccc3C(F)(F)F)cc2c(OC)c1OC (centres undefined)	-	?	-	-	0[9.04 µM]	-
CCCC(=O)NC(c1ccc(Cl)cc1)c1ccc2cccnc2c1O (centres undefined)	0	4.1µM	?	2.9µM	4.1µM	0
CCN(CC)CCn1c2c(c(SCC(=O)Nc3cccc4ccccc34)nc1=O)CCCC2	-66	?	0	0	?	?
CCCCn1c(SCc2nc3ccccc3s2)nc2ccccc2c1=O	0	8.2µM	?	0	21µM	0
COc1ccc(CNC(=O)Cn2c(=O)cc(-c3ccccc3)c3c(C)nn(C)c32)cc1	-	0	-	-	0	-
CCOC(=O)COc1cc(C)c(Cl)cc1C(=O)c1ccn2nc(-c3ccc(OC)cc3)cc2n1	-	13µM	-	-	?	-
COc1ccc(NS(=O)(=O)c2cccc3nonc23)c(OC)c1	0	0	0	0.52µM	0	0
